High-throughput results as filed in PubChem.
Shiga inhibitor: Shiga toxin inhibition; Vero cells, Shiga toxin protein synthesis inhibition reporter; inhibition, % at 38.7 µM; 290,000 tested, 9.2% active; AID 2315; in the data active = inhibition mostly above about 28%, no sharp cut-off; inactive = mostly below about 43%; also: 0% is about no effect
Pf growth 48h: inhibits P. falciparum growth in the first generation, 48 h. Potency, µM (highest dose often 28.7 µM), without a hit: at the top dose activity change, negative = inhibition, usual class: inhibitors. 310,000 tested, 5.9% active. P. falciparum luciferase growth in erythrocytes, 48 h; also: potency is read from the fitted curve at half-maximal effect; % is scaled to controls: 0 for no effect and ±100 for the full control effect
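Compounds are pin-transferred into medium, infected erythrocytes (2% hematocrit, 0.1% parasitemia final) are added, and plates sit one parasite generation at 37 C in 5% CO2. Detection reagent is then added and luminescence measured.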
LASV entry inh: inhibitors of Lassa virus binding or cell entry; Lassa virus pseudotype entry inhibition, cell reporter; Potency, µM (series often up to 37.9 µM), for inactives: at the top dose activity change, negative = inhibition, most hits filed as inhibitors; 300,000 tested, 1.2% active; calls by dose curve; tested in HEK293 cells; also: potency is read from the fitted curve at half-maximal effect; % is scaled to controls: 0 for no effect and ±100 for the full control effect; nearly all actives have a fitted effect of over 50% in size
CHX counter: affects cycloheximide protein synthesis inhibition readout, counter-screen. cell reporter, cycloheximide protein synthesis inhibition counterscreen. max response, %. 300,000 tested, 12% active; in the data active = max response mostly above about 13%, no sharp cut-off; inactive = mostly below about 14%; also: read at 38.3 µM for the half of the compounds with a filed dose; 0% is about no effect
MARV entry inh: Marburg virus entry inhibition; Potency, µM (doses to about 37.8 µM), for the others: at the top dose activity change, negative = inhibition, most hits filed as inhibitors; 300,000 tested, 1.8% active; Marburg virus pseudotyped entry inhibition, cell reporter; AID 540276; calls by dose curve; tested in HEK293 cells; also: potency is read from the fitted curve at half-maximal effect; % is scaled to controls: 0 for no effect and ±100 for the full control effect
Pf growth 96h: P. falciparum growth inhibition at 96 hour, primary screen for plastid delayed-death inhibitors; P. falciparum luciferase reporter growth, 96 h; Potency, µM (series often up to 28.7 µM), inactives show top-dose activity change, negative = inhibition, most hits filed as inhibitors; 320,000 tested, 6.9% active; also: potency is read from the fitted curve at half-maximal effect; % is scaled to controls: 0 for no effect and ±100 for the full control effect
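Compounds incubated with erythrocytes infected by luciferase-expressing P. falciparum (2% hematocrit, 0.05% parasitemia final) for 96 hours, 37 C in 5% CO2. Growth inhibition scored as decreased luciferase luminescence.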
Active calls of the source: *; ? = inconclusive; / = no result given; [ ] = dose if it differs, or a comment. Only some compounds are listed: those with a hit (about 19% of all), similar ones and a draw of the others. Unless noted, calls follow the shape of the dose curve; as a rule, active = well fitted inhibition curve with a large enough effect; inconclusive = small, poorly fitted or top-dose-only effect, or another doubt; inactive = no such curve, though single readings can be large or run the other way.

SMILES	Shiga inhibitor	Pf growth 48h	LASV entry inh	CHX counter	MARV entry inh	Pf growth 96h
O=C(NC1CCCCC1)C(c1ccco1)N(Cc1cccs1)C(=O)Cn1nnc2ccccc21 (stereo not drawn)	-11	?	52%[14.3 µM]	-1	-5%	/
CC(C)c1ccc(NC(=O)CSc2nc(=O)n(CCN3CCOCC3)c3c2CCC3)cc1	/	?	-5%	/	-11%	?
COc1ccccc1N1CCN(C(=O)c2cc3c(=O)n(Cc4ccco4)ccc3nc2C)CC1	/	/	1%[46.1 µM]	/	/	/
CCOC(=O)N1CCN(Cc2nc3cc(NC(=O)c4ccco4)ccc3n2CC)CC1	32	-2%	0%	23*	?	-19%
CC1(C)Cc2c(cnn2-c2ccc(F)cc2)C(NC(=O)Cn2cncn2)C1 (stereo not drawn)	-8	20%	?	0	1%	1%
O=C(O)c1ccc(-n2c(O)c(C=C3N=c4ccccc4=N3)sc2=S)cc1	2	30%	/	0	8%	112%
O=C(c1ccc(COc2ccccc2[N+](=O)[O-])o1)N1CCCCC1	31	-2%	25%	10	7%	-10%
CCOC(=O)c1c(S(=O)(=O)Nc2ccc(F)cc2C)c(C)n(C)c1C	-8	-3%	/	-1	/	15µM*
Nc1nc(-c2ccc3c(c2)OCCO3)cs1	79*	100%	7%	50*	-16%	/
Cc1ccc(-n2c(SCC(=O)NCCN3C(=O)CSC3=O)nnc2-c2ccccc2F)cc1	-1	-12%	-22%	-1	4%	15µM*
CCOC(=O)c1c(C)oc2c1c1c(c3ccccc32)OCN(Cc2cccnc2)C1	131*	?	?	77*	7%	?
COc1ccc(-c2csc(NC(=S)NC(=O)c3cc4ccccc4o3)n2)cc1Br	18	17%	/	14*	/	?
O=C1C2C3C=CC(C3)C2C(=O)N1c1ccc2c(c1)OCO2 (stereo not drawn)	4	2%	6%	6	-18%	-14%
COc1ccc(Oc2ccc(-c3ccn[nH]3)cc2)cc1	77*	56%	?	32*	1%	97%
O=C1C(=Cc2ccco2)CCC1=Cc1ccco1	/	/	1%	/	?	/
Cc1c(C)c2ccc(OCC(=O)NCc3ccccn3)cc2oc1=O	-7	?	/	-6	/	0%
O=c1cc(-c2ccc([N+](=O)[O-])cc2)nc2cc(-c3ccc(Cl)cc3)[nH]n12	-7	20%	20%	-2	17%	109%
CCOC(=O)CCCCCCCCC(=O)Nc1ccc(-n2[nH]c(=O)cc2C)cc1	/	/	9%	/	8%	/
O=C(/C=C/Sc1ccccc1)c1ccc(Cl)cc1	116*	/	-71%	68*	?	?
O=C(NCc1nc(-c2ccccc2)no1)c1cccs1	29	3%	1%	7	14%	/
Cc1ccccc1Nc1c(-c2cc(Br)ccc2F)nc2ccccn12	/	/	-1%[46.1 µM]	/	-5%[46.1 µM]	/
COc1ccc(CC(=O)n2[nH]c(=O)ccc2=O)cc1OC	41*	10%	?	15	9%[46.1 µM]	23%
Cc1ccc(S(=O)(=O)c2nc(-c3ccccc3)oc2N2CCC(C(N)=O)CC2)cc1	11	?	?	-2	5%[46.1 µM]	13µM*
O=C(c1cc2c(=O)n3ccccc3nc2s1)N1CCN(Cc2ccccc2)CC1	17	-2%	16%[46.1 µM]	-3	16%[46.1 µM]	-20%
O=C(NCCN1CCCCC1)c1cc(Cl)ccc1Cl	2	0%	17%	-3	7%	4.7µM*
SMILES	Shiga inhibitor	Pf growth 48h	LASV entry inh	CHX counter	MARV entry inh	Pf growth 96h
COc1cccc(C(=O)Nc2cc3cc(OC)ccc3oc2=O)c1	/	/	1%[46.1 µM]	/	/	/
CCCCCCSc1nsc(NC(=O)CC(C)C)n1	37*	23%	-57%[46.1 µM]	27*	?	?
O=c1cccc2n1CC1CC2CN(S(=O)(=O)c2ccccc2)C1 (stereo not drawn)	-16	0%	-4%	-3	19%	115%
CCc1ccc(N=c2c([N+](=O)[O-])nn(-c3ccc4c(c3)OCCO4)n2O)cc1	46*	8%	4%	34*	23%[46.1 µM]	?
O=C(NNS(=O)(=O)c1ccccc1)c1ccc([N+](=O)[O-])cc1	-15	18%	/	0	/	15µM*
O=C(N/N=C/C=C/c1ccccc1)C(O)c1ccccc1 (stereo not drawn)	/	/	14%	/	6%	/
Cc1ccc(-c2csc(NC(=O)c3ccc(F)cc3)c2C(=O)O)cc1	94*	5%	?	40*	?	3%
O=C(Cn1nc2sc3ccccc3n2c(=O)c1=O)c1cccs1	9	21%	/	-3	/	40%
